The record followed here is PubChem BioAssay (NCATS).

Assay [1] is described as follows: qHTS to identify inhibitors of the type 1 interferon - major histocompatibility complex class I in skeletal muscle: primary screen against the NCATS LOPAC collection (AID 1347405).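 Further: lytic HiBiT luminescence reporting HLA-B protein level.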 Put shortly:
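Luminescence from HiBiT fused to endogenous HLA-B in CRISPR-engineered human myoblasts served as the read-out. Cells received 4.0 ng/ml IFN-beta plus compound (seven concentrations, 1:4.3 steps, highest 46 uM final) for 24 hrs before lytic detection.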
(In qHTS, concentration-response curves come from the screen itself.)

The nature of assay [2]: qHTS to identify inhibitors of the type 1 interferon - major histocompatibility complex class I in skeletal muscle: primary screen against the NCATS Pharmaceutical Collection (AID 1347407).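 Further: luminescence of HiBiT knocked into endogenous HLA-B as interferon-induced MHC class I level.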 Summed up:
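Cells were seeded with 4 ng/ml IFN-beta, incubated 1 h, then dosed with compounds over eight 1:5 steps up to 46 uM final. After 24 h at 37 C, HiBiT lytic reagent was added and luminescence read after 10 min lysis in the dark.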

Assay [3] in a line: qHTS for inhibitors of adenylyl cyclases using a fission yeast platform: a pilot screen against the NCATS LOPAC library (AID 1347410). Put shortly: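 Growth medium went into the plates first, then compounds were pinned (final up to 57 µM), then CHP2027 yeast were added. Plates were incubated overnight (18 h) at 30C in the dark, and GFP was measured by laser scanning cytometry.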

In assay [4] the target is Protein phosphatase 1D (Homo sapiens) (UniProt O15297). Put plainly: RapidFire Mass Spectrometry qHTS Assay for Modulators of WT P53-Induced Phosphatase 1 (WIP1) (AID 1347424).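 Further: amount of dephosphorylated VEPPL-S-QETFS peptide product formed by WIP1; series mostly up to about 63 µM.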 Put shortly:
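WIP1 (10 nM final) was preincubated 1 h at room temperature with compounds in Tris-HCl pH 7.5, 30 mM MgCl2, TCEP, EGTA, BSA; 2 uM VEPPL-pS-QETFS phosphopeptide was added for 5 min, quenched with formic acid, and dephosphorylated product quantified by RapidFire MS.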

The target is the same in assay [5]. Put plainly: Rhodamine-PBP qHTS Assay for Modulators of WT P53-Induced Phosphatase 1 (WIP1) (AID 1347425). Put shortly: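 The read-out is the change in Rhodamine-PBP fluorescence (f1 - f0, ex 525/em 598 nm) as Pi is released, read each minute for 11 min. Final reaction: 5 nM WIP1, 10 uM phosphopeptide VEPPL-pS-QETFS, 10 uM Rh-PBP, 50 mM Tris-HCl pH 7.5, 30 mM MgCl2. Compound was preincubated with enzyme for 1 hour at room temperature.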

In assay [6] the target is Single-stranded DNA cytosine deaminase (Homo sapiens) (UniProt Q9GZX7). Put plainly: Validation qHTS assay for inhibitors of Activation Induced Cytidine Deaminase (AID): AID signal (AID 1347429). Put shortly:
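Fluorescence at 540 nm excitation and 590 nm emission reports ssDNA cytosine deamination by AID, with UDG in the same well. Compound-treated reactions ran 4 hr at room temperature with DJC20/DJC23 substrate, followed by 30 min NaOH treatment.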

Assay [7] can be described thus: Primary qHTS for inhibitors of La Crosse Virus (LACV) - induced cell death in SH-SY5Y cells (AID 1508616).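 Further: top concentration of the series differs between compounds; higher means more rescue of cells from virus-induced death.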 Put shortly:
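Protection against LACV-induced cell death is scored in SH-SY5Y cells exposed to compounds and virus (0.01 MOI) for 6 days. Data normalized to virus-infected DMSO wells and virus-free DMSO wells.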

For assay [8], the target named is Calcium and integrin-binding protein 1 (Homo sapiens) (UniProt Q99828). Kind of assay: Validation qHTS for Identification of Calcium Integrin Binding protein 1 (CIB1) Competitor (AID 1508618). Summed up: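 CIB1-GST (1 uM final) incubated 15 min at room temperature with compounds (up to 114 uM), then FITC-labelled alphaIIb peptide (100 nM) added. FP read (Ex 480/Em 540) after 15 min, pH 7.4 buffer containing 5 mM CaCl2.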
Calcium and integrin-binding protein 1 (Homo sapiens), sequence (Q99828 whole entry, looked up): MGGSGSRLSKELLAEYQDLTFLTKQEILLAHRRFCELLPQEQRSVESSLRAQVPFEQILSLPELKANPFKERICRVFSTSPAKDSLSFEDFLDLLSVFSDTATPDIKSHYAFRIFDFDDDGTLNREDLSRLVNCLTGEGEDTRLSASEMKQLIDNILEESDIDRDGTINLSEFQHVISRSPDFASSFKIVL

For assay [9] the target is unchanged. Kind of assay: Primary qHTS for Identification of Calcium Integrin Binding Protein 1 (CIB1) Competitor (AID 1508620).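 Further: GST tagged CIB1 binding a fluorescein labelled alphaIIb integrin peptide tracer; top concentration of the series differs between compounds.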 Put shortly: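 Fluorescence polarization competition: CIB1-GST (1 uM final) preincubated with compound 15 min at room temperature, then FITC-labeled alphaIIb peptide (100 nM final) added for another 15 min. Polarization read at Ex 480/Em 540.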

A short description of assay [10]: Primary qHTS for small molecule stabilizers of the endoplasmic reticulum resident proteome: Secreted ER Calcium Modulated Protein (SERCaMP) assay (AID 1508630). Put shortly:
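GLuc-SERCaMP-expressing SH-SY5Y cells, pretreated 16 h with compound, are challenged with thapsigargin to empty ER calcium stores; after 4 h, coelenterazine is added directly to the medium and luminescence is imaged.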

Assay [11] is described as follows: A High-Content qHTS Against Drug Library for the Identification of Small Molecules that Inhibit DYT1 Early Onset Primary Dystonia-Associated Cell Pathology (AID 1645839; calls by dose curve; further: series mostly up to about 46 µM). Put shortly: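 Readout: %pathology, the punctate EGFP-TorsinA distribution from imaging, as the primary channel and cell count as the toxicity counterscreen. HEK293 Flp-In cells expressing delE TorsinA were induced with tetracycline and treated with compound for 48 h.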

Assay [12] concerns the target Cytochrome P450 2D6 (Homo sapiens) (UniProt P10635). Kind of assay: Cytochrome P450 family 2 subfamily D member 6 (CYP2D6) small molecule antagonists: luciferase biochemical (cell-free) qHTS assay (AID 1645840; active means well fitted curve in the direction sought with a large enough effect in the repeat runs; an effect the other way counts as inactive or inconclusive; further: nearly all actives have a fitted effect of over 55% in size; further: potency means the concentration at half of the fitted maximal effect). Put shortly:
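P450-Glo luminescent screen: recombinant CYP2D6 enzyme–proluciferin substrate mix preincubated with compound 10 min at room temperature, then NADPH regeneration added for 1 h at room temperature. Detection reagent added for 20 min; luciferin light read as relative luminescence units.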

The target of assay [13] is Cytochrome P450 2C9 (Homo sapiens) (UniProt P11712). Kind of assay: Cytochrome P450 family 2 subfamily C member 9 (CYP2C9) small molecule antagonists: luciferase biochemical (cell-free) qHTS assay (AID 1645842; active means well fitted curve in the direction sought with a large enough effect in the repeat runs; an effect the other way counts as inactive or inconclusive; further: nearly all actives have a fitted effect of over 55% in size; further: potency means the concentration at half of the fitted maximal effect). Summed up:
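Luminescence, after 20 min with luciferin detection reagent, reflected CYP2C9 turnover during a 1 h NADPH-driven reaction at 37C. Enzyme-substrate mix contained 0.4% bovine serum albumin and was preincubated with compound 10 min at room temperature.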

The next assay concerns the target Papain (Carica papaya) (UniProt P00784). Kind of assay: Primary qHTS assay for inhibitors of the protease papain (AID 1645873).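 Further: papain turnover of Z-FR-AMC read as the AMC fluorescence gain over 10 min; series mostly up to about 50 µM.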
Assay [14] in a line: Primary qHTS for inhibitors of nuclear receptor binding SET domain protein 2 (NSD2) in an isogenic RCH-ACV NSD2 p.E1099K mutant (9B) (AID 1645876). Further: nearly all actives have a fitted effect of over 70% in size.
The nature of assay [15]: Validation qHTS assay for inhibitors of Activation Induced Cytidine Deaminase (AID): UDG Counterscreen signal (AID 1347427). Summed up: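 Counterscreen read of UDG activity (2 U/mL, 4/3x) in the FRET deamination format with AID (1 uM, 4/3x), DJC20/DJC23 substrates (250 nM, 4x), 4 h at room temperature. NaOH stop, fluorescence at 560 ex/665 em.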

A number with no mark means an inactive call. Inconclusive results are not listed. Active and inactive are the calls of the source. Unless noted, the call rests on the fitted dose curve; in most records, active means well fitted curve in the direction sought with a large enough effect; inconclusive means small, poorly fitted or top-dose-only effect, or another doubt; inactive means no such curve, though single readings can be large; an effect the other way counts as inactive or inconclusive.

Papain (Carica papaya), sequence (P00784 whole entry, looked up, the tested form may be a part): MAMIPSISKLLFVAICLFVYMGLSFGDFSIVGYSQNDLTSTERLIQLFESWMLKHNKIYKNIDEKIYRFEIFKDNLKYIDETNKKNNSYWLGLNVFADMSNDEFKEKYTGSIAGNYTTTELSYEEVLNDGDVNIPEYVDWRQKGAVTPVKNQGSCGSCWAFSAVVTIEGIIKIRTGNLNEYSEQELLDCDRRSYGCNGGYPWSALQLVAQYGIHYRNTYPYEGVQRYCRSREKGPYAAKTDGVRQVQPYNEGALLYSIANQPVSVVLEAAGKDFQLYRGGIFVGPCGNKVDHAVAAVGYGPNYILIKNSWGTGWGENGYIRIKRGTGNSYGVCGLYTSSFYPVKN
Cytochrome P450 2D6 (Homo sapiens), sequence (P10635 whole entry, looked up): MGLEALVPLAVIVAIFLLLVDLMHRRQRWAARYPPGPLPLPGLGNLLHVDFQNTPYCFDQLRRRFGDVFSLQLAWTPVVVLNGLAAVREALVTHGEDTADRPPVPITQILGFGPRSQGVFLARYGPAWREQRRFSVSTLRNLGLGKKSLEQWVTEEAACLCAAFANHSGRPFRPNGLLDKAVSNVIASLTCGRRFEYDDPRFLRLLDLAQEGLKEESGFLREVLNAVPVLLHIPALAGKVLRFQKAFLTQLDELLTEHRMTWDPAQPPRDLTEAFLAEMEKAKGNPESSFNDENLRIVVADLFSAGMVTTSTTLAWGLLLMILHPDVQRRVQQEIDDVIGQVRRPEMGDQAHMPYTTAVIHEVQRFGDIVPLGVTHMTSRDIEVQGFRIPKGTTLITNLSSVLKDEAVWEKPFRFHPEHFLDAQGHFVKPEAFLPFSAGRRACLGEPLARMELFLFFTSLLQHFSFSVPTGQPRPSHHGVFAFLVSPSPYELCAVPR
Cytochrome P450 2C9 (Homo sapiens), sequence (P11712 whole entry, looked up): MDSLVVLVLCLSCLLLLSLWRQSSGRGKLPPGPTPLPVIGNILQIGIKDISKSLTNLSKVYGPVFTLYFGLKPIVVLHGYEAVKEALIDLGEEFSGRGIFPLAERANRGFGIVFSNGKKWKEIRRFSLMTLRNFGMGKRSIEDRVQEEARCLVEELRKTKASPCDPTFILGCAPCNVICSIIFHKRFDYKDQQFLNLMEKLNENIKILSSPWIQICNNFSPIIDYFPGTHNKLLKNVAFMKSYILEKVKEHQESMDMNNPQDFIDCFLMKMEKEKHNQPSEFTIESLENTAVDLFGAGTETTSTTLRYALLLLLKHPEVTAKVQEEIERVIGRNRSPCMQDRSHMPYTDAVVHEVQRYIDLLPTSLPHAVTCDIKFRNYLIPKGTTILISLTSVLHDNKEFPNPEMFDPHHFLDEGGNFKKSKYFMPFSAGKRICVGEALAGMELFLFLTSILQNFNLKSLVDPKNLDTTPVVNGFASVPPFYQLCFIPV
Single-stranded DNA cytosine deaminase (Homo sapiens), sequence (Q9GZX7 whole entry, looked up): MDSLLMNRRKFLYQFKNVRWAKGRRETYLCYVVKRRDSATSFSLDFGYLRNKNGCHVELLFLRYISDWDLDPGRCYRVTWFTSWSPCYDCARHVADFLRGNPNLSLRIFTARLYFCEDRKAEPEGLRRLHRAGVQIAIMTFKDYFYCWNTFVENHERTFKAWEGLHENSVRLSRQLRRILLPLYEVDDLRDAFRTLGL
Protein phosphatase 1D (Homo sapiens), sequence (O15297 whole entry, looked up): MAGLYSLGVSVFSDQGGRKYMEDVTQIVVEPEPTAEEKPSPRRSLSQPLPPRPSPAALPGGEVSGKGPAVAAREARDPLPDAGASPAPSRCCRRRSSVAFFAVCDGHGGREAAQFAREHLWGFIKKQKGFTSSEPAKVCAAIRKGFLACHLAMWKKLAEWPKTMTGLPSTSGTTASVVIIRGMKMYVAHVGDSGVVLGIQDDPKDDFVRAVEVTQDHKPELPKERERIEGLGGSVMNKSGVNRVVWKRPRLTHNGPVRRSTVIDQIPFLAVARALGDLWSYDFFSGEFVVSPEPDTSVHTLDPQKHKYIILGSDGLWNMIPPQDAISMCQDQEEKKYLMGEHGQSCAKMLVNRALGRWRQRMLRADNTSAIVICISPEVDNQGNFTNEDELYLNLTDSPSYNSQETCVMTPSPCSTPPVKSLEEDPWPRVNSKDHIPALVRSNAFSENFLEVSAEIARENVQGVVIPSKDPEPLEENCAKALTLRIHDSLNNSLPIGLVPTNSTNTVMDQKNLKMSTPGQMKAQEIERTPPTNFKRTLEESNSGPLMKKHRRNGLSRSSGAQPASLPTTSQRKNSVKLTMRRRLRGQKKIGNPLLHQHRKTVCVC

Consider `Cc1ccc(=O)n(-c2ccccc2)c1`, for which the Potency entry in [1], in [2], in assay [4], in assay [6], in assay [7] and in assay [9] was “inactive” each time. For the same compound, the Potency entry (in [10]; in [11]; in assay [12]; in [13]; with Papain (Carica papaya); in assay [14]) was “inactive” in each case. Besides, the result in [3], in assay [5] and in assay [8] was inactive.

For the compound `CC(N=C(NC#N)Nc1ccncc1)C(C)(C)C` (centres undefined), the Potency result in [1], in assay [2], in assay [6], in [7], in assay [9] and in assay [10] was “inactive” throughout. In addition, the Potency result (with Papain (Carica papaya); in [14]) was “inactive” throughout. Further, the compound was called inactive in assay [3], in [5], in assay [15] and in assay [8]. For the same compound, the Potency was 21.9 µM (active) in [12] and 3.89 µM (active) in assay [13].

Turning to `CC(C)(C)NCC(O)c1cc(O)cc(O)c1` (centres undefined), the Potency result in [1], in [2], in [4], in assay [6], in [7] and in [9] was “inactive” each time. Moreover, the Potency result in assay [10], in assay [11], in assay [12] and in assay [13] was “inactive” each time. Moreover, the result in assay [3], in assay [5] and in assay [8] was inactive.

As for `CC(C)NNC(=O)c1ccncc1`, the Potency result in assay [1], in assay [2], in assay [6], in [7], in assay [9] and in [10] was “inactive” in each case. Moreover, the Potency entry (in assay [11]; in assay [12]; in [13]; with Papain (Carica papaya); in [14]) was “inactive” throughout. Also, the result in assay [3], in assay [5], in assay [15] and in assay [8] was inactive.

Take `CNC1(C)C2CCC(C2)C1(C)C` (centres undefined): the Potency entry in assay [1], in assay [2], in assay [4], in assay [6], in assay [7] and in assay [9] was “inactive” throughout. Further, the Potency entry (in assay [10]; in [12]; in assay [13]; in the assay with Papain (Carica papaya); in assay [14]) was “inactive” throughout. For the same compound, the result in assay [3], in assay [5] and in assay [8] was inactive.

Turning to `C(=C\c1ccccc1)/CN1CCN(C(c2ccccc2)c2ccccc2)CC1`, the Potency entry in [1], in [2], in [4], in assay [6], in [7] and in assay [9] was “inactive” throughout. Also, the Potency entry (in the assay with Papain (Carica papaya); in assay [14]) was “inactive” throughout. Besides, the compound was classed as inactive in assay [3], in assay [5], in assay [15] and in assay [8].

On to `FC(F)(F)c1ccccc1-n1ccnc1`, for which the Potency result in assay [1], in [2], in assay [6], in assay [7], in [9] and in assay [10] was “inactive” each time. Besides, the Potency entry in assay [11] and in assay [14] was “inactive” each time. For the same compound, the call in assay [3], in assay [5], in assay [15] and in assay [8] was inactive. For the same compound, the Potency in [12] is 3.47 µM (active); in assay [13], 13.8 µM (active).

On to `CCC(=O)c1ccc2c(c1)N(CCCN(C)C)c1ccccc1S2`, for which the Potency result in assay [1], in [2], in assay [4], in [6], in assay [7] and in assay [9] was “inactive” in each case. Further, the Potency entry (in assay [13]; with Papain (Carica papaya)) was “inactive” each time. Moreover, the compound was called inactive in [3], in assay [5] and in assay [8]. The Potency in [12] is 0.49 µM (active).
